# Test results taken from PubChem BioAssay AID489018 (Southern Research Specialized Biocontainment Screening …, 2010).
# Hit rate of the full screen: of about 2,300 compounds, about 350 (15%) were called active. Only a sample is shown. Entries with a potency or affinity are not part of this list. Unmarked numbers belong to inactive results. How the calls were made is not given here.
# Assay: HepG2 cell cytotoxicity, dose response, cytotoxicity control for non-replicating M. tuberculosis project (AID 489018);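 further: HepG2 human liver cells; 100% = vehicle-treated cells and 0% = background signal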
# Settings: series mostly up to 20 µM; viability: at the top concentration
row,Compound,viability
1,OCC1(CCOc2ccccc2)CCN(Cc2cc(Cl)ccc2O)CC1,117%
2,COc1ccc(C2(O)CCN(CCCCOc3ccccc3)CC2)cc1,94.8%
3,Clc1cccc(OCCN2CCN(CCOc3cccc(Cl)c3)CC2)c1,88.1%
4,CC(C)Cn1c(N)c(C(=O)COC(=O)c2cnc(Cl)c(Cl)c2)c(=O)n(C)c1=O,102%
5,O=C(Oc1cccnc1)c1ccc(Cl)c(Cl)c1,103%
6,CC(=O)c1ccc(-n2cc(-c3ccc(C(C)(C)C)cc3)[n+]3c2SCCC3)cc1,100%
7,Cn1c(=O)c(Oc2ccc(F)cc2)c(O)c2ccccc21,95.5%
8,O=C(Nc1nccs1)c1ccc(COc2ccc(Cl)cc2)o1,98.2% [at 5 µM]
9,COc1cccc(COC(=O)CCNC(=O)c2ccc(Cl)cc2)c1OC,106%
10,O=C(Oc1ccccc1)c1ccc(COC(=O)c2cnccn2)cc1,99.2%
11,NC1=NC[C@H](Cc2ccccc2)N1CCCCC1CCCCC1,96.8% [at 5 µM]
12,CCCC(=O)N1CCC(Cc2ccccc2)CC1,120%
13,Cc1ccc(NC(C)C(=O)N/N=C/c2ccc([N+](=O)[O-])s2)cc1 (configuration not stated),82.1%
14,CC(C)COc1ccc(C(=O)CCN2CCCCC2)cc1,94.7%
15,COc1ccc2cc(C(=O)C3CCCN(Cc4ccccn4)C3)ccc2c1 (configuration not stated),74.4%
16,CCOc1ccc(C(=O)CCN2CCCCCC2)cc1,106% [at 5 µM]
17,COc1ccc(C(=O)CCN2CCCCCC2)cc1,95%
18,CC(CN1CCOCC1)OC(=O)c1ccc2c(c1)OCCO2 (configuration not stated),95.4%
19,Cc1ccc(NC(CC(=O)c2ccccc2)C(=O)O)cc1Cl (configuration not stated),99.8%
20,CC(CN1CCOCC1)OC(=O)c1ccc(Br)cc1 (configuration not stated),80%
21,CC(NC(=O)OCc1ccccc1)c1ccccc1 (configuration not stated),96%
22,CC(=O)c1cc2c(ccc3ccccc32)oc1=O,99.2% [at 5 µM]
23,Cc1c([N+](=O)[O-])cnc(Sc2ccccc2)c1[N+](=O)[O-],97.7%
24,O=C(C/C=N\OCc1ccc([N+](=O)[O-])cc1)Nc1ccccc1,99%
25,Cc1nnc(N/N=C/c2cccc(OCc3ccc(Cl)c(Cl)c3)c2)n1N,83.2%
26,O=C(CN1CCC(NC(=O)c2cccc(F)c2)CC1)Nc1ccc(Br)cc1,96.4% [at 5 µM]

row,Compound,viability
1,COc1cccc(NC(=O)c2cnc(SC)nc2)c1,106%
2,CCOC(=O)c1c(C)nc2c3ccccc3ccn12,101% [at 5 µM]
3,COC(=O)c1ccc(N2CCN(CCNC(=O)Nc3ccc(OC)cc3)CC2)cc1,104%
4,COC(=O)COc1ccc2c(=O)c(Oc3ccccc3)c(C)oc2c1,98%
5,O=C(CCSc1ccccc1)N1CCCC1,86%
6,O=C(CCN1CCCCCC1)c1ccccc1,105%
7,O=C(Nc1nccs1)c1ccccn1,97%
8,O=C(Nc1nc(-c2cc(F)ccc2F)cs1)c1ccccn1,107% [at 5 µM]
9,Cc1ccc2nc(NC(=O)c3ccccn3)sc2c1,91.4%
10,Cc1cnc(NC(=O)c2ccccn2)s1,83.2%
11,CC1=C(/C=C/C(C)=N\NC(=O)c2ccncc2)C(C)(C)CCC1,84.7%
12,O=C(COC(=O)COc1ccc(Nc2ccccc2)cc1)NCc1ccco1,103% [at 5 µM]
13,O=C(COc1ccccc1)Nc1nnc(-c2ccc(Cl)cc2)o1,105%
14,CC(C)Cc1cc(C(=O)Nc2ccc(F)cc2F)no1,99.7%
15,O=C(Nc1c(F)cc(F)cc1Br)c1cc(-c2ccccc2)on1,101%
16,O=C(N/N=C\c1ccc([N+](=O)[O-])s1)C1COc2ccccc2O1 (configuration not stated),96.5%
17,O=C(CCSc1nnc(-c2ccncc2)o1)Nc1cccc(Cl)c1,95.7%
18,CCn1ccc(C(=O)Nc2cccc(Cl)c2)n1,111% [at 5 µM]
19,Cc1noc2ncnc(Sc3ccc(Br)cc3)c12,99.2%
20,O=c1cc(-c2ccccc2Cl)oc2c([N+](=O)[O-])c(O)cc(O)c12,80.7%
21,CCOC(=O)c1ccc(NC2=CC(=O)C(=O)c3ccccc32)cc1,92.8%
22,O=C1C=C(Nc2ccc(F)cc2)c2ccccc2C1=O,96.4% [at 5 µM]
23,CCN(CC)S(=O)(=O)c1ccc(C(=O)OCn2nnc3ccccc3c2=O)cc1,91.7%
24,O=c1cc(-c2ccccc2Cl)oc2ccc([N+](=O)[O-])c(O)c12,87.9%
25,CCC/C(=N\NC(=O)c1ccco1)c1ccc(Cl)s1,103% [at 5 µM]
26,CCCc1cc(C(=O)Nc2ccccc2SC)no1,111%

row,Compound,viability
1,Cc1cc(C(=O)N/N=C/c2ccc([N+](=O)[O-])s2)n[nH]1,78.5%
2,Cc1cc(C)n(CC(=O)N/N=C/c2ccc([N+](=O)[O-])s2)n1,73.2%
3,Cc1ccc(C(=O)N/N=C\c2ccc([N+](=O)[O-])s2)cn1,77.5%
4,O=c1oc(/C=C/c2ccc([N+](=O)[O-])s2)nc2ccccc12,111%
5,CCOC(=O)c1cc(-c2csc(COc3ccccc3)n2)on1,104%
6,O=C(N/N=C\C=C\c1ccco1)c1cncc(Br)c1,87%
7,Cc1cc(C)n2nc(S(=O)(=O)Nc3c(Cl)cccc3Cl)nc2n1,93.4%
8,CS(=O)(=O)Nc1cccc2cccnc12,76%
9,O=C(OCc1nnc(-c2ccccc2)o1)c1cc([N+](=O)[O-])ccc1Cl,106%
10,O=c1c2cc(Cl)ccc2nc(-c2ccccc2Cl)n1O,89.7%
11,CCOC(=O)c1ccc(COC(=O)c2ccc(-c3nnc(-c4ccccc4)o3)cc2)o1,87.1%
12,Cc1cc(OCCCCn2ccnc2)cc(C)c1Cl,79.8%
13,O=C(c1ccc([N+](=O)[O-])cc1[N+](=O)[O-])N1CCc2ccccc21,94.7%
14,Cc1ccc(S(=O)(=O)CCC(=O)Nc2nc(-c3ccncc3)cs2)cc1,88%
15,CC(/C=C/c1ccccc1F)=N\NC(=O)c1ccccc1,85.1%
16,O=S1(=O)C=C(Sc2nc3cc(Cl)ccc3o2)c2ccccc21,97.2% [at 5 µM]
17,O=C1c2ccccc2CC1Sc1nnc(-c2ccncc2)o1 (configuration not stated),93.4%
18,O=C(O)c1[nH]c(=O)[nH]c(=O)c1F,82.3%
19,CC1=NN(c2ccccc2)C(=O)C1C(=O)c1ccccc1 (configuration not stated),104%
20,Nc1nc2ccccc2n1C(=O)c1ccc(F)cc1,93.2%
21,C=CCc1ccc(OCC(O)CN2CCN(Cc3ccc(Cl)cc3)CC2)c(OC)c1 (configuration not stated),79.2%
22,OC(COc1ccccc1Cl)CN1CCN(CC(O)COc2ccccc2Cl)CC1 (configuration not stated),82.6%
23,CCC(=O)Nc1nc2ccccc2n1Cc1ccccc1,73.6%
24,O=C(COc1ccccc1)NCCSCc1ccc(Cl)cc1,93.8%
25,O=C(Nc1ncc([N+](=O)[O-])s1)c1ccc2c(c1)OCO2,70.5%
